{
  "source": "PubChem BioAssay (NCI)",
  "note": "The panel holds about 83,000 compounds, 20% with a hit somewhere; the sample as a whole holds those more often.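 The test compound was applied at a single concentration to cells in 96-well plates for 48 hours, and percent growth was recorded.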 A number with no mark means an inactive call. The source made the active and inactive calls.",
  "data": [
    {"test_system": "OVCAR-5 ovarian", "test": "NCI-60 one-dose screen, 48 h (100 = growth as untreated, 0 = no growth, -100 = all killed)", "details": "10 µM unless noted", "method": "Growth inhibition of the OVCAR-5 human tumor cell line is measured as a screen for anti-cancer activity. Cells are grown in 96 well plates and exposed to the test compound for 48 hours. Compounds are tested at a single concentration, which is 10^-5 M for most compounds. The reported endpoint is percent growth (GI% or GIPRCNT), where numbers from 0 - 100% represent growth inhibition, and numbers from -100% - 0 represent cell death. For example, a value of 40 represents 60% growth inhibition. A value of 0 means no net growth occurred over the course of the experiment. A value of -40 indicates 40% of cells at the beginning of the experiment died by the end of the experiment. A value of -100 means all cells are dead at the end of the experiment.\nNCI-60 Human Tumor Cell Lines Screen was performed using the standard one-dose NCI protocol, which is described in more detail at https://dtp.cancer.gov/discovery_development/nci-60/default.htm.\nCompounds with GIPRCNT values below 10 were considered active. Activity score was based on GIPRCNT using the following formula: […]\nScore is 0 for GIPRCNT values of 100 or above, 50 for GIPRCNT values of 0, and 100 for GIPRCNT values of -100.", "values": [
      {"smiles": "COc1cc(/C=N/NC(=O)c2cn(C3CC3)c3c(OC)c(N4CC5CCCNC5C4)c(F)cc3c2=O)ccc1O", "note": "(stereo not given)", "growth": "38.4%"},
      {"smiles": "Oc1[nH]c2ccccc2c1Nn1c(N=N/C=c2/ccc3c(c2)C=NN=3)n[nH]c1=S", "growth": "109%"},
      {"smiles": "CN1CCN(Cc2ccc(NC(=O)c3cncc(C#Cc4cnc5ccc(NCCCO)nn45)c3)cc2C(F)(F)F)CC1", "growth": "4.78% (active)"},
      {"smiles": "NC(N)=Nc1ccc(Oc2cccc(Nc3ccc(Br)c(C(F)(F)F)c3)c2)cn1", "growth": "-56.6% (active)"},
      {"smiles": "COc1cc(-c2nn(C(C)(C)C)cc2-c2ccnc(NCCCNS(=O)(=O)c3cccc(F)c3)n2)ccc1Cl", "growth": "80.5%"},
      {"smiles": "CC(C)(C)c1ccc(CC(=O)Nc2sc3c(c2C(N)=O)CCC(=O)C3)cc1", "growth": "7% (active)"},
      {"smiles": "C#C[C@]1(O)CC[C@H]2[C@@H]3CC=C4c5sc(-c6cccc(O)c6)nc5CC[C@]4(C)[C@H]3CC[C@@]21C", "growth": "-35% (active)"},
      {"smiles": "NS(=O)(=O)c1ccc(Nc2nc(SCc3ccccc3)nc3ccccc23)cc1", "growth": "83.3%"},
      {"smiles": "COc1cc2nc(Cl)nc(Nc3cccc(C4=Nc5c(N)nc(N)nc5NC(c5ccc6c(c5)OCO6)C4)c3)c2cc1OC", "note": "(stereo not given)", "growth": "112%"},
      {"smiles": "CC1(C)CC[C@]2(CN)CC[C@]3(C)C(=CC[C@@H]4[C@@]5(C)CCCNC(C)(C)[C@@H]5CC[C@]43C)[C@H]2C1", "growth": "105%"},
      {"smiles": "CC1(C)NCCC[C@]2(C)[C@H]3C/C(=N\\O)C4[C@@H]5C[C@@](C)(CO)CC[C@]5(C)CC[C@@]4(C)[C@]3(C)CC[C@@H]12", "note": "(stereo not given in full)", "growth": "104%"},
      {"smiles": "CC(C)(C)c1ccc(C(=O)Nc2sc3c(c2C(N)=O)CC/C(=N\\O)C3)cc1", "growth": "26.6%"},
      {"smiles": "NC(N)=Nc1ccc(Oc2cccc(NC(N)=Nc3ccc(Br)c(C(F)(F)F)c3)c2)cc1", "growth": "45.1%"},
      {"smiles": "CCCn1cnc2c(c1=N)C(c1ccc(OC)cc1)c1sc3c(CC)cccc3c1O2", "note": "(stereo not given)", "growth": "41.1%"},
      {"smiles": "CNC1CCc2c(sc(NC(=O)c3ccc(C(C)(C)C)cc3)c2C(N)=O)C1", "note": "(stereo not given)", "growth": "67%"},
      {"smiles": "N#Cc1cccc(CN2CCC3=C(C2)C(=O)N(Cc2ccc(Cl)cc2)C2=NCCN23)c1", "growth": "38.6%"},
      {"smiles": "C#CCNC1CCC(c2csc(C#C)n2)=C1C", "note": "(stereo not given)", "growth": "76%"},
      {"smiles": "CC1=N[C@@H]2CN(C(=O)OC(C)(C)C)C[C@@H]2n2c1cc1ccccc1c2=O", "growth": "107%"},
      {"smiles": "c1ccc(C(c2nc3ncncc3[nH]2)N2CSc3nc4ncncc4n3C2)cc1", "note": "(stereo not given)", "growth": "62.4%"},
      {"smiles": "COc1cccc(C(=O)Nc2cccc(C#Cc3cccc4[nH]nc(N)c34)c2)c1", "growth": "69.2%"},
      {"smiles": "COc1cc2c(cc1OC)C(Sc1ccc(F)cc1)c1c(nc(N)c(C#N)c1N)O2", "note": "(stereo not given)", "growth": "-88.2% (active)"},
      {"smiles": "COc1ccccc1NCc1cccn1Cc1ccc(F)cc1", "growth": "95.7%"},
      {"smiles": "COC(=O)c1[nH]nc2c1C1(C(=O)N(C)c3ccccc31)C(C#N)=C(N)O2", "note": "(stereo not given)", "growth": "103%"},
      {"smiles": "O=C(CCn1cc[n+](CC(=O)c2ccc(-c3ccccc3)cc2)c1)Nc1cccc2cccnc12", "growth": "91.7%"},
      {"smiles": "Clc1nc2ccccc2nc1-c1nnc(C2CCCCC2)o1", "growth": "107%"},
      {"smiles": "Cc1ccc2c(c1)C(=O)/C(=C/c1cccc(F)c1)S2", "growth": "105%"},
      {"smiles": "COc1ccccc1-n1cc(C#N)c(N)c1C(=O)c1ccc(Br)cc1", "growth": "94.4%"},
      {"smiles": "CS(=O)(=O)Nc1cc(-c2ccc3ncc(C#N)c(Nc4cccc(Cl)c4F)c3c2)cnc1Cl", "growth": "21.2%"},
      {"smiles": "O=S(=O)(Nc1ccc2c(c1)OCO2)c1ccc(-c2cnc(C3CC3)o2)cc1", "growth": "60.7%"},
      {"smiles": "Cc1ccc(-c2cc3nc(C(Cl)Cl)nc(C)n3n2)cc1", "growth": "104%"},
      {"smiles": "Cn1ccnc1C(=O)/C=C/c1ccc(CNC(=O)c2ccc(S(F)(F)(F)(F)F)cc2)cc1", "growth": "22.4%"},
      {"smiles": "COc1c(N2CC3CCCNC3C2)c(F)cc2c(=O)c(C(=O)N/N=C/c3ccc4c(c3)OCO4)cn(C3CC3)c12", "note": "(stereo not given)", "growth": "87.3%"},
      {"smiles": "CCO/C=N/C1=C(C#N)C(c2ccc(Cl)cc2)c2sc3c(C)cccc3c2O1", "note": "(stereo not given)", "growth": "27.9%"},
      {"smiles": "Cc1ccc(NC(=S)NNC(=S)Nc2ccc(C)cc2)cc1", "growth": "104%"},
      {"smiles": "COc1ccc(-c2nc(C(Cl)Cl)nc3cc(-c4ccccc4)nn23)cc1", "growth": "-12.9% (active)"},
      {"smiles": "CCCn1cnc2c(c1=N)C(c1ccc(Cl)cc1)c1sc3c(C)cccc3c1O2", "note": "(stereo not given)", "growth": "34.2%"},
      {"smiles": "C=CCn1c(SCC(=O)Nc2ccc(C(=O)/C=C/c3cccc([N+](=O)[O-])c3)cc2)nnc1-c1c[nH]c2ccccc12", "growth": "96.8%"},
      {"smiles": "COC(=O)/C=C/c1c(C2(C)NC(=O)c3ccccc3N2)c(=O)oc2ccc(Cl)cc12", "note": "(stereo not given)", "growth": "101%"},
      {"smiles": "CCO/C=N/C1=C(C#N)C(c2ccc(OC)cc2)c2sc3c(CC)cccc3c2O1", "note": "(stereo not given)", "growth": "43.5%"},
      {"smiles": "O=C1Nc2ccccc2/C1=C/c1ccc(COCC2CO2)n1-c1ccc(O)cc1", "note": "(stereo not given)", "growth": "107%"}
    ]}
  ]
}
